# According to PubChem BioAssay:
# Activity calls are given as the source filed them. Cut-off read from the data, not from the text of the source, unless noted: active = inhibition above about 80%; inactive = the rest.
# Columns and labels:
# [1] = galactose survival enhancers in mitochondrial complex I cybrids – cell-based, galactose medium, ATP luminescence, primary screen (AID 1645843;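 active = z-score of at least 1.8 in each of two replicates, scored against plate mean and spread of sample wells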;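 note: positive z means more ATP and so rescue of galactose-driven cybrid death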); conditions: complex I mutant cybrid cells, 72 h, stronger effect = higher value
# [2] = compounds altering circadian rhythm period length – cell-based, LOPAC library, luminescence reporter (AID 2774; call rule not given here;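 note: values are relative to mean of DMSO wells on each plate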); conditions: circadian reporter cells, at 7 µM, actives lie on both sides
# [3] = growth inhibition, single agent or in combination, cell-based, chromothripsis tumors, cisplatin or BGB combos (AID 1671449); conditions: LFS_MB_P medulloblastoma cells;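 note: cells exposed for 96 hours; 0% = vehicle DMSO and 100% = killing by high DMSO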
# [4] = growth inhibition, single agent and combos, cell-based, chromothripsis tumors, cisplatin or BGB combos (AID 1671450); conditions: HDN33 neuroblastoma cells, stronger effect = higher value;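 note: cells exposed to compound for four days; 0% = vehicle DMSO and 100% = cell killing by high DMSO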
# [5] = growth inhibition, single agents and combos, ICB984, cell-based, cisplatin or BGB combos, synergistic combos for chromothripsis tumors (AID 1671451; call rule not given here;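 note: cells exposed for 96 hours before readout; 0% = vehicle DMSO and 100% = killing by high DMSO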); conditions: ICB984 medulloblastoma cells, drug combinations, stronger effect = higher value
# [6] = growth inhibition, single agents and combos, LFS_MB_1R, cell-based, cisplatin or BGB combos, synergistic combos for chromothripsis tumors (AID 1671452); conditions: LFS_MB_1R medulloblastoma cells, stronger effect = higher value;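 note: cells exposed for 96 hours before readout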
# [7] = growth inhibition, single agents and combos, HTB85, cell-based, BGB or cisplatin IC20 combos, synergistic combos for chromothripsis tumors (AID 1671453); conditions: HTB85 osteosarcoma cells, drug combinations, stronger effect = higher value;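 note: cells exposed for 96 hours before readout; 0% = vehicle DMSO and 100% = high DMSO killing control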
# [8] = growth inhibition, single agents and combos, CRL2098, cell-based, BGB or cisplatin IC20 combos, synergistic combos for chromothripsis tumors (AID 1671454); conditions: CRL2098 osteosarcoma cells, drug combinations, stronger effect = higher value;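 note: cells exposed for 96 h before readout; 0% = vehicle DMSO and 100% = killing by high DMSO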
# [9] = growth inhibition, single agents and combos, HD-MB03, cell-based, BGB or cisplatin IC20 combos, synergistic combos for chromothripsis tumors (AID 1671455; in the data active = inhibition above about 83%;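 note: 0% = vehicle DMSO and 100% = high DMSO as cytotoxic control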); conditions: HD-MB03 medulloblastoma cells, stronger effect = higher value
# [10] = growth inhibition, single agents and combos, UWB1.289, cell-based, BGB or cisplatin combos, synergistic combos for chromothripsis tumors (AID 1671456); conditions: UWB1.289 ovarian carcinoma cells, stronger effect = higher value;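 note: cells exposed to compound for four days; 0% = vehicle DMSO and 100% = killing by high DMSO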
# [11] = growth inhibition, single agents and combos, LFS_MB_2R, cell-based, cisplatin combos, synergistic combos for chromothripsis tumors (AID 1671457); conditions: LFS_MB_2R medulloblastoma cells, stronger effect = higher value;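 note: cells exposed to compound for four days before readout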
# [12] = growth inhibition, MDA-MB-436, cell-based, BGB or cisplatin combos, synergistic combos for chromothripsis tumors (AID 1671458; call rule not given here;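 note: cells exposed for 96 hours; 0% = vehicle DMSO and 100% = killing by high DMSO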); conditions: MDA-MB-436 breast carcinoma growth inhibition, drug combinations, stronger effect = higher value
# [13] = UWB1.289_BRCA1 ovarian cancer growth, cell-based, BGB or cisplatin combinations (AID 1671459); conditions: UWB1.289 BRCA1 ovarian carcinoma, drug combinations, stronger effect = higher value
# [14] = drug combination toxicity in non-malignant astrocytes – cell-based, BGB or cisplatin IC20 combos, cytotoxicity control for chromothriptic childhood tumor combination screen (AID 1671460); conditions: Human astrocytes, viability inhibition, drug combinations, at 0.5 µM, stronger effect = higher value;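 note: cells exposed to compounds for 96 hours before viability readout; 0% = vehicle and 100% = killing control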
# [15] = BT084 cell growth, single and combined drugs, ICGC_MB145, cisplatin and BGB IC40 combos (AID 1671461); conditions: BT084 medulloblastoma cells, drug combinations, stronger effect = higher value;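 note: cells exposed to drugs for 96 hours; 0% = vehicle DMSO and 100% = high DMSO full killing control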
# [16] = RCMB18 cell growth, single agent and combined, cisplatin and BGB IC40 combos (AID 1671462); conditions: RCMB18 medulloblastoma cells, stronger effect = higher value;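 note: cells exposed to compound for four days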
# [17] = CRL1545 cell growth, single agent and combined, cisplatin and BGB IC20 combos (AID 1671464); conditions: CRL1545 osteosarcoma cells, stronger effect = higher value;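 note: cells exposed to compound for 96 hours before readout; 0% = vehicle DMSO and 100% = high DMSO killing control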
# [18] = measured here: combination with BGB IC40, at 0.05 µM
# [19] = measured here: with BGB IC20 combination, at 0.5 µM
# [20] = measured here: with cisplatin IC20 combination, at 0.5 µM
# [21] = measured here: combination with cisplatin, at 0.5 µM
# [22] = measured here: combination with cisplatin, at 5 µM
compound,measurement,setting,value
CCN1CCCC(N2CCN3CCCC3C2)C1 (stereo unspecified),z-score,[1],-0.225 (inactive)
Nc1ncnc2c1ncn2C1OC2COP(O)(=S)O[C@@H]2[C@@H]1O (stereo partly specified),period change,[2],-0.125 h (inactive)
CCCOC1CCCN(C2CCN(C)CC2)C1 (stereo unspecified),z-score,[1],-0.46 (inactive)
CC1(C)C(C(=O)Nc2ccc(S(=O)(=O)c3ccc(NC(=O)C4C(C)(C)C4(C)C)cc3)cc2)C1(C)C,inhibition,"[3]; at 0.5 µM, stronger effect = higher value",-7.93% (inactive)
same,inhibition,"[3]; measured here: combination with BGB IC20, at 0.005 µM",-18.4%
same,inhibition,"[3]; measured here: combination with BGB IC40, at 0.005 µM",-46.1%
same,inhibition,[3]; [18],-26.3%
same,inhibition,"[3]; measured here: combination with cisplatin, at 0.5 µM, stronger effect = higher value",-30.9%
same,inhibition,"[3]; measured here: combination with cisplatin, at 5 µM, stronger effect = higher value",-41.5%
same,inhibition,"[4]; BGB combo, at 5 µM",-17.4%
same,inhibition,[4]; at 0.5 µM,-53.9% (inactive)
same,inhibition,"[4]; cisplatin combo, at 5 µM",-66.6%
same,inhibition,[4]; [19],-56.4%
same,inhibition,[4]; [20],-51.1%
same,inhibition,"[4]; single agent, at 5 µM",-24.6%
same,inhibition,"[5]; BGB IC20 combo, at 0.005 µM",-19.6%
same,inhibition,"[5]; BGB IC40 combo, at 0.005 µM",-21.6%
same,inhibition,"[5]; BGB IC40 combo, at 0.05 µM",0.527%
same,inhibition,[5]; at 0.5 µM,-22.6% (inactive)
same,inhibition,"[5]; cisplatin combo, at 0.05 µM",-4.5%
same,inhibition,"[5]; cisplatin combo, at 0.5 µM",-42.3%
same,inhibition,"[5]; cisplatin combo, at 5 µM",-31.4%
same,inhibition,"[5]; measured here: 5 uM single agent, at 5 µM",-26.8%
same,inhibition,[6]; at 0.5 µM,-36.5% (inactive)
same,inhibition,[6]; [18],-27.2%
same,inhibition,[6]; [21],-46.1%
same,inhibition,[6]; [22],-61.4%
same,inhibition,[7]; at 0.5 µM,-37.5% (inactive)
same,inhibition,"[7]; measured here: with BGB IC20, at 0.5 µM",-37%
same,inhibition,"[7]; measured here: with BGB IC20, at 5 µM",-16.1%
same,inhibition,"[7]; measured here: with cisplatin IC20, at 0.5 µM",-31.9%
same,inhibition,"[7]; measured here: with cisplatin IC20, at 5 µM",-19.7%
same,inhibition,"[7]; single agent, at 5 µM",-8.34%
same,inhibition,[8]; at 0.5 µM,-53.9% (inactive)
same,inhibition,"[8]; measured here: combination with BGB at IC20, at 0.5 µM",-51.4%
same,inhibition,"[8]; measured here: combination with cisplatin at IC20, at 0.5 µM",-77.7%
same,inhibition,[9]; at 0.5 µM,-19.9% (inactive)
same,inhibition,"[9]; measured here: combo with BGB at IC20, at 0.5 µM",-12.1%
same,inhibition,"[9]; measured here: combo with cisplatin at IC20, at 0.5 µM",-33.5%
same,inhibition,[10]; at 0.5 µM,-16.5% (inactive)
same,inhibition,"[10]; measured here: inhibition with BGB combination, at 0.05 µM",-34%
same,inhibition,"[10]; measured here: inhibition with cisplatin combination, at 0.05 µM",-37.9%
same,inhibition,[11]; at 0.5 µM,-14.5% (inactive)
same,inhibition,[11]; [21],-16.8%
same,inhibition,[11]; [22],-6.76%
same,inhibition,[12]; at 0.5 µM,-18.2% (inactive)
same,inhibition,"[12]; measured here: BGB combination, at 0.5 µM",-21%
same,inhibition,"[12]; measured here: BGB combination, at 5 µM",-4.44%
same,inhibition,"[12]; measured here: cisplatin combination, at 0.5 µM",-40.7%
same,inhibition,"[12]; measured here: cisplatin combination, at 5 µM",-26%
same,inhibition,"[13]; BGB combination, concentration series, at 5 µM",2.97%
same,inhibition,[13]; at 0.5 µM,-24.5% (inactive)
same,inhibition,"[13]; cisplatin combination, concentration series, at 5 µM",-16%
same,inhibition,[14],4.8% (inactive)
same,inhibition,[14]; measured here: combo with BGB IC20,12.4%
same,inhibition,[14]; measured here: combo with cisplatin IC20,-16.1%
same,inhibition,[15]; at 0.5 µM,-6.8% (inactive)
same,inhibition,"[15]; cisplatin combination, at 0.5 µM",-4.81%
same,inhibition,"[15]; cisplatin combination, at 5 µM",-82%
same,inhibition,"[15]; measured here: BGB IC40 combination 0.05 uM, at 0.05 µM",-20.9%
same,inhibition,"[15]; single agent, at 5 µM",2.54%
same,inhibition,[16]; at 0.5 µM,-8.5% (inactive)
same,inhibition,"[16]; cisplatin combo, at 5 µM",-42.1%
same,inhibition,"[16]; measured here: BGB IC40 combination, at 0.05 µM",3.16%
same,inhibition,[16]; [21],-23.3%
same,inhibition,"[16]; single agent, at 5 µM",22.7%
same,inhibition,[17]; at 0.5 µM,-34.4% (inactive)
same,inhibition,[17]; [19],-61.8%
same,inhibition,[17]; [20],-22.6%
same,inhibition,"[17]; single agent, at 0.05 µM",-37.3%
same,inhibition,"[17]; single agent, at 5 µM",14.2%
